Read-out in assay [1]: Interleukin-1 alpha (IL1a), IL1A (gene 3552)
The assay can be described thus: BSK_KF3CT_IL1a: BioMAP Diversity Plus: KF3CT Assay for Interleukin-1 alpha (IL1a) Biomarker Activity (AID 2283070). The settings on record: primary human keratinocytes with fibroblasts; actives raise or lower the signal. The method, boiled down: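 Human keratinocyte plus foreskin fibroblast primary co-culture, sampled 24 h after chemical dosing. IL-1a measured by ELISA; responses fitted bidirectionally against DMSO baseline (negative control), so gain or loss of signal both count.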

Read-out in assay [2]: TIMP metallopeptidase inhibitor 2 (TIMP2), TIMP2 (gene 7077)
The assay can be described thus: BSK_KF3CT_TIMP2: BioMAP Diversity Plus: KF3CT Assay for TIMP metallopeptidase inhibitor 2 (TIMP2) Biomarker Activity (AID 2283071). Conditions: primary human keratinocytes with fibroblasts; actives raise or lower the signal. In a few lines:
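Human primary keratinocyte/foreskin fibroblast co-culture dosed with chemical and sampled at 24 h. TIMP-2 levels quantified by ELISA; bidirectional fitting against DMSO negative control as baseline.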

Read-out in assay [3]: Transforming growth factor beta 1 (TGFb1), TGFB1 (gene 7040)
The assay can be described thus: BSK_KF3CT_TGFb1: BioMAP Diversity Plus: KF3CT Assay for Transforming growth factor beta 1 (TGFb1) Biomarker Activity (AID 2283072). The settings on record: primary human keratinocytes with fibroblasts; actives raise or lower the signal. In a few lines:
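Human keratinocyte plus foreskin fibroblast primary co-culture, dosed with chemical for 24 h. TGF-b1 quantified by ELISA. Activity fitted bidirectionally against DMSO negative control as baseline.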

Read-out in assay [4]: C-C motif chemokine 2 (Homo sapiens) (UniProt P13500)
The assay is described as follows: BSK_KF3CT_MCP1: BioMAP Diversity Plus: KF3CT Assay for Monocyte Chemoattractant Protein 1 (MCP1/CCL2) Biomarker Activity (AID 2283073). The settings on record: primary human keratinocytes with fibroblasts; actives raise or lower the signal. In a few lines:
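KF3CT skin co-culture (keratinocytes/foreskin fibroblasts), 24 h post-dose; MCP-1 by ELISA; gain/loss of signal fit bidirectionally vs DMSO baseline.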

Read-out in assay [5]: Matrix Metallopeptidase 9 (MMP9), MMP9 (gene 4318)
The assay is described as follows: BSK_KF3CT_MMP9: BioMAP Diversity Plus: KF3CT Assay for Matrix Metallopeptidase 9 (MMP9) Biomarker Activity (AID 2283074).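 For AC50: MMP9 protein level quantified by ELISA in the co-culture.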 Conditions: primary human keratinocytes with fibroblasts; actives raise or lower the signal. In a few lines: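 Keratinocyte plus foreskin fibroblast human primary skin co-culture was dosed with chemical and MMP-9 was quantified by ELISA 24 h later. Bidirectional curve fitting used DMSO as negative control and activity baseline.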

Read-out in assay [6]: urokinase plasminogen activator (uPA), PLAU (gene 5328)
The assay is described as follows: BSK_KF3CT_uPA: BioMAP Diversity Plus: KF3CT Assay for urokinase plasminogen activator (uPA) Biomarker Activity (AID 2283075). Conditions: primary human keratinocytes with fibroblasts; actives raise or lower the signal. The method, boiled down: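 Human keratinocyte plus foreskin fibroblast primary co-culture exposed to chemical for 24 h. uPA levels were quantified by ELISA, and activity was fitted bidirectionally against a DMSO negative-control baseline.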

Read-out in assay [7]: CD40, CD40 (gene 958)
The assay can be described thus: BSK_LPS_CD40: BioMAP Diversity Plus: LPS Assay for CD40 Biomarker Activity (AID 2283076). Conditions: primary human HUVEC with PBMC; actives raise or lower the signal. In a few lines:
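ELISA readout of CD40 in HUVEC/PBMC co-culture (BSK_LPS system), 24 h post-dosing; bidirectional curve fit, DMSO baseline; parallel SRB total-protein staining for cytotoxicity.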

Read-out in assay [8]: E-selectin (Homo sapiens) (UniProt P16581)
The assay can be described thus: BSK_LPS_Eselectin: BioMAP Diversity Plus: LPS Assay for Eselectin Biomarker Activity (AID 2283077). Conditions: primary human HUVEC with PBMC; actives raise or lower the signal. The method, boiled down:
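ELISA readout of E-selectin, 24 h post-dose, HUVEC + PBMC co-culture (LPS system). Gain or loss of signal vs DMSO baseline, bidirectional fit.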

Read-out in assay [9]: Interleukin-8 (IL8), CXCL8 (gene 3576)
The assay is described as follows: BSK_LPS_IL8: BioMAP Diversity Plus: LPS Assay for Interleukin-8 (IL8) Biomarker Activity (AID 2283078). The settings on record: primary human HUVEC with PBMC; actives raise or lower the signal. The method, boiled down:
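HUVEC + PBMC co-culture, LPS-activated; test chemicals dosed, IL-8 read by ELISA at 24 h. Bidirectional curve fit vs DMSO baseline (gain or loss of signal).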

The nature of assay [10]: BSK_LPS_SRB: Viability Assessment in the BioMAP Diversity Plus: LPS Assay (AID 2283079).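 Note: total protein by sulforhodamine B absorbance as a cytotoxicity measure; measured one day after compound addition.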 Conditions: primary human HUVEC with PBMC. The method, boiled down: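 HUVEC + PBMC co-culture, LPS-stimulated; compound 24 h. 10% TCA fix, 0.1% SRB stain, A560. Bidirectional fit vs DMSO.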
Read-out in assay [11]: Interleukin-1 alpha (IL1a), IL1A (gene 3552)
The assay is described as follows: BSK_LPS_IL1a: BioMAP Diversity Plus: LPS Assay for Interleukin-1 alpha (IL1a) Biomarker Activity (AID 2283080). Conditions: primary human HUVEC with PBMC; actives raise or lower the signal. The method, boiled down:
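HUVEC/PBMC co-culture, LPS system; 24 h after dosing; IL-1a by ELISA; gain or loss of signal fitted bidirectionally vs DMSO baseline.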

Read-out in assay [12]: Monocyte Chemoattractant Protein-1 (MCP1), CCL2 (gene 6347)
The assay is described as follows: BSK_LPS_MCP1: BioMAP Diversity Plus: LPS Assay for Monocyte Chemoattractant Protein-1 (MCP1) Biomarker Activity (AID 2283081). The settings on record: primary human HUVEC with PBMC; actives raise or lower the signal. In a few lines: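 ELISA read-out of MCP-1 after 24 h chemical dosing of a human umbilical vein endothelial cell/peripheral blood mononuclear cell co-culture stimulated with LPS. Gain or loss of signal fitted relative to DMSO controls.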

Assay [13] can be described thus: BSK_LPS_PGE2: BioMAP Diversity Plus: LPS Assay for Prostaglandin E2 (PGE2) Biomarker Activity (AID 2283082).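 For AC50: secreted prostaglandin E2 measured by ELISA in LPS-stimulated co-culture.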 Conditions: primary human HUVEC with PBMC; actives raise or lower the signal. The method, boiled down:
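HUVEC plus PBMC co-culture stimulated with LPS; secreted PGE2 quantified by ELISA 24 h after chemical dosing. Activity fitted bidirectionally against DMSO as negative control and baseline; parallel SRB total-protein staining served as cytotoxicity check.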

Read-out in assay [14]: Macrophage colony-stimulating factor (MCSF), CSF1 (gene 1435)
The assay can be described thus: BSK_LPS_MCSF: BioMAP Diversity Plus: LPS Assay for Macrophage colony-stimulating factor (MCSF) Biomarker Activity (AID 2283083). Conditions: primary human HUVEC with PBMC; actives raise or lower the signal. In a few lines:
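HUVEC + PBMC co-culture (human primary), 24 h post-dose; M-CSF by ELISA; gain/loss of signal fitted bidirectionally vs DMSO baseline.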

Read-out in assay [15]: Tissue Factor, F3 (gene 2152)
The assay can be described thus: BSK_LPS_TissueFactor: BioMAP Diversity Plus: LPS Assay for Tissue Factor Biomarker Activity (AID 2283084). Conditions: primary human HUVEC with PBMC; actives raise or lower the signal. In a few lines: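 HUVEC/PBMC co-culture, LPS-activated; CD142 ELISA read 24 h post-dose; bidirectional curve fit vs DMSO negative control.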

Read-out in assay [16]: Tumor necrosis factor (Homo sapiens) (UniProt P01375)
The assay can be described thus: BSK_LPS_TNFa: BioMAP Diversity Plus: LPS Assay for Tumour Necrosis Factor alpha (TNFa) Biomarker Activity (AID 2283085).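 For AC50: TNFa protein level quantified by ELISA in the co-culture.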 Conditions: primary human HUVEC with PBMC; actives raise or lower the signal. The method, boiled down:
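Human umbilical vein endothelial cells co-cultured with PBMC were exposed to test chemical and TNFa measured by ELISA 24 h after dosing. Bidirectional curve fitting was done relative to DMSO as negative control and baseline.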

Read-out in assay [17]: Vascular cell adhesion molecule 1 (VCAM1), VCAM1 (gene 7412)
The assay can be described thus: BSK_LPS_VCAM1: BioMAP Diversity Plus: LPS Assay for Vascular cell adhesion molecule 1 (VCAM1) Biomarker Activity (AID 2283086). Conditions: primary human HUVEC with PBMC; actives raise or lower the signal. The method, boiled down: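 Human umbilical vein endothelial cells co-cultured with peripheral blood mononuclear cells under LPS stimulation were exposed to test chemical for 24 h. VCAM-1 levels were then measured by ELISA, with bidirectional curve fitting relative to DMSO as negative control and baseline.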

Read-out in another assay: CD38, CD38 (gene 952)
The assay can be described thus: BSK_SAg_CD38: BioMAP Diversity Plus: SAg Assay for CD38 Biomarker Activity (AID 2283087). The settings on record: primary human HUVEC with PBMC; actives raise or lower the signal. In a few lines: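 Fluorescence ELISA of cell-surface CD38 served as the read-out, with either increase or decrease fitted against DMSO controls. Cells were a human umbilical vein endothelium plus PBMC co-culture under SEB/TSST-1 stimulation, measured 24 h after dosing.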

Read-out in assay [18]: CD40, CD40 (gene 958)
The assay is described as follows: BSK_SAg_CD40: BioMAP Diversity Plus: SAg Assay for CD40 Biomarker Activity (AID 2283088). The settings on record: primary human HUVEC with PBMC; actives raise or lower the signal. The method, boiled down: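 HUVEC/PBMC co-culture, 24 h post-dose; CD40 by ELISA, fluorescence intensity; bidirectional fit vs DMSO negative control.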

Read-out in a further assay: CD69, CD69 (gene 969)
The assay can be described thus: BSK_SAg_CD69: BioMAP Diversity Plus: SAg Assay for CD69 Biomarker Activity (AID 2283089).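 For AC50: cell surface CD69 protein quantified by ELISA with fluorescence detection.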 The settings on record: primary human HUVEC with PBMC; actives raise or lower the signal. The method, boiled down: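 ELISA, fluorescence read-out: CD69 on human umbilical vein endothelial cell + PBMC co-culture, 24 h post-dosing. Gain or loss of signal fitted bidirectionally against DMSO baseline.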

Activity calls are given as the source filed them. Rule for the calls: active = hit-call score of the fitted dose curve at least 0.9, where 1 is the maximum; inactive = score below 0.9.

E-selectin (Homo sapiens), sequence (P16581 whole entry, looked up): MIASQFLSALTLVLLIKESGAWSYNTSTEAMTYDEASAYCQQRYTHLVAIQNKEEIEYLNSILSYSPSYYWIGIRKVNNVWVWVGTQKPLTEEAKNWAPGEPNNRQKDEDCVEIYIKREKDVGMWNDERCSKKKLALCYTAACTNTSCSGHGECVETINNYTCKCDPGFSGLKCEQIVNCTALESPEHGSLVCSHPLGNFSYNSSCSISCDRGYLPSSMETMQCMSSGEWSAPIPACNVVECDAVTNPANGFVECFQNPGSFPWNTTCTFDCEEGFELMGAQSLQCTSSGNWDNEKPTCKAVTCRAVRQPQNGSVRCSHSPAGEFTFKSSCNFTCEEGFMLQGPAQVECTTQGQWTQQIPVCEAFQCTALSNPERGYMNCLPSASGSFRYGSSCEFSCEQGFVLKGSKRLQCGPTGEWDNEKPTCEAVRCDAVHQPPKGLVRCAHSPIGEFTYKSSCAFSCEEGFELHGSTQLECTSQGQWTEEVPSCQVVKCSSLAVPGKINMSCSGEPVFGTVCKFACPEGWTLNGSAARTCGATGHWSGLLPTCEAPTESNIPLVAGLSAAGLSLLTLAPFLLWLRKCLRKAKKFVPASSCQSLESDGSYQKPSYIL
Tumor necrosis factor (Homo sapiens), sequence (P01375 whole entry, looked up): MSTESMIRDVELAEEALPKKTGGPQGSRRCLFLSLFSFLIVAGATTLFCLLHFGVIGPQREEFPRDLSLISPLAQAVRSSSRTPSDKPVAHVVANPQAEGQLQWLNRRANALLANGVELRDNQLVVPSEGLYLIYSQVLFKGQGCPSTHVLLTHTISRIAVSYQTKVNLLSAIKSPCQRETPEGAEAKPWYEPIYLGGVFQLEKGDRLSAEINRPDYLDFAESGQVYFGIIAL

Usually AC50 stands for the concentration at which the activity in the assay is half-maximal. As to `Oc1ccccc1-c1ccccc1`, the result in [1], in [2], in assay [3], in assay [4], in assay [5] and in assay [6] was inactive. The outcome was “inactive” with CD40, CD40 (gene 958) [7]; “inactive” in assay [8]; “inactive” in [9]; “inactive” in [10]; “inactive” in assay [11]; “inactive” in [12]. For the same molecule, the outcome in [14] was “inactive”; in assay [15] it was “inactive”; in assay [17] it was “inactive”; in the assay with CD38, CD38 (gene 952) it was “inactive”; with CD40, CD40 (gene 958) [18] it was “inactive”; with CD69, CD69 (gene 969), “inactive”. The AC50 was 4.65 µM (active) in assay [13] and 14.8 µM (active) in assay [16].
In the case of `CC(C)C1(C)N=C(c2nc3ccccc3cc2C(=O)O)NC1=O` (stereo not given), the result in assay [1], in assay [2], in assay [3], in assay [4], in assay [5] and in assay [6] was inactive. Moreover, the outcome with CD40, CD40 (gene 958) [7] was “inactive”; in assay [8] it was “inactive”; in assay [9] it was “inactive”; in assay [10], “inactive”; in [11], “inactive”; in [12] it was “inactive”. For the same molecule, the outcome was “inactive” in [13]; “inactive” in [15]; “inactive” in assay [16]; “inactive” in [17]; “inactive” with CD38, CD38 (gene 952); “inactive” in the assay with CD69, CD69 (gene 969). The AC50 is 2.62 µM (active) in assay [14] and 1.33 µM (active) with CD40, CD40 (gene 958) [18].
Turning to `Cc1c(F)c(F)c(COC(=O)C2C(/C=C(\Cl)C(F)(F)F)C2(C)C)c(F)c1F` (stereo not given), the outcome in assay [1], in assay [2], in assay [3], in [4], in assay [6] and in [8] was inactive. The outcome in [10], in [12], in assay [13], in assay [15] and in assay [16] was inactive. The concentration at half-maximal activity (AC50) is 2.72 µM (active) in assay [5]; 13.7 µM (active) in the assay with CD40, CD40 (gene 958) [7]; 12.2 µM (active) in assay [9]; 0.3 µM (active) in assay [11]; 12.7 µM (active) in assay [14]; 12 µM (active) in assay [17]. Further, the concentration at half-maximal activity (AC50) in the assay with CD38, CD38 (gene 952) is 9.52 µM (active); with CD40, CD40 (gene 958) [18] it was 32.5 µM (active); with CD69, CD69 (gene 969) it was 5.53 µM (active).
